The text below walks through data of PubChem BioAssay.

The nature of assay [1]: viability loss with induced miR-34 in A549 – imaging, A549 dox-inducible miR-34, nuclei and caspase counts, primary screen (AID 1347080). Note: test concentration not given here. To be noted: A549 miR-34 inducible, Hoechst nuclei count, 48 h.
A short description of assay [2]: galactose survival enhancers in mitochondrial complex I cybrids – cell-based, galactose medium, ATP luminescence, primary screen (AID 1645843;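 active = z-score of at least 1.8 in each of two replicates, scored against plate mean and spread of sample wells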;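 note: positive z means more ATP and so rescue of galactose-driven cybrid death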). To be noted: complex I mutant cybrid cells, 72 h, stronger effect = higher value.
Where [3] appears, read: stronger effect = lower value, cell number ratio, induced over uninduced.
Setting [4] is: measured here: relative caspase fold change +Dox/-Dox.
The mark [5] stands for this setting: measured here: total cells with miR-34 induction, stronger effect = lower value.
The mark [6] stands for this setting: measured here: total cells without miR-34 induction.

Calls of active or inactive are those of the source.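 Rule for the calls, unless noted: active = compounds whose cell count with miR-34 switched on is under 0.7 times the count with it off; inactive = the rest.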

Regarding `Nc1nc(Cl)nc2c1ncn2C1OC(CO)C(O)C1O` (stereo not given), the figures for the fold change in assay [1] (setting [3]) and in assay [1] (setting [4]) were 1.26 (inactive) and 0.688, respectively. Also, the figures for the cell count in assay [1] (setting [5]) and in assay [1] (setting [6]) were 2120 and 1680, respectively. Besides, the z-score in assay [2] was -0.02 (inactive).
For `CNC(=O)[C@H]1O[C@@H](n2cnc3c(NCc4ccc(I)cc4)nc(Cl)nc32)[C@H](O)[C@@H]1O`, the fold change in assay [1] (setting [3]) was 1.02 (inactive); in assay [1] (setting [4]) it was 1.05. For the same compound, the cell count in assay [1] (setting [5]) was 5610; in assay [1] (setting [6]), 5510. The z-score in assay [2] was 1.29 (inactive).
`COC(=O)C[C@](O)(CCCC(C)(C)O)C(=O)OC1C(OC)=C[C@]23CCCN2CCc2cc4c(cc2C13)OCO4` (stereo not given in full): the figures for the fold change in assay [1] (setting [3]) and in assay [1] (setting [4]) were 0.85 (inactive) and 0.957, respectively. For the same compound, the cell count in assay [1] (setting [5]) turned out to be 1590; in assay [1] (setting [6]), 1870. In assay [2], the z-score was -1.86 (inactive).
Consider `CN(C)C1C(=O)C(C(=O)NCN2CCCC2)=C(O)[C@@]2(O)C(=O)C3=C(O)c4c(O)cccc4[C@@](C)(O)C3CC12` (stereo not given in full), for which the fold change is 0.983 (inactive) in assay [1] (setting [3]) and 1.25 in assay [1] (setting [4]). For the same compound, the figures for the cell count in assay [1] (setting [5]) and in assay [1] (setting [6]) were 8500 and 8650, respectively. For the same compound, the z-score in assay [2] is 0.465 (inactive).
For the compound `COc1cc(CC(CO)C(CO)Cc2ccc(O)c(OC)c2)ccc1O` (stereo not given), the fold change was 1.4 (inactive) in assay [1] (setting [3]) and 0.831 in assay [1] (setting [4]). The cell count stood at 8290 in assay [1] (setting [5]) and 5940 in assay [1] (setting [6]). Besides, the z-score in assay [2] was 0.405 (inactive).
For the compound `CC(C)(C)NC(=O)C1CN(Cc2cccnc2)CCN1CC(O)CC(Cc1ccccc1)C(=O)NC1c2ccccc2CC1O` (stereo not given), the fold change in assay [1] (setting [3]) is 0.967 (inactive); in assay [1] (setting [4]), 1.5. The cell count in assay [1] (setting [5]) is 9380; in assay [1] (setting [6]), 9700. For the same compound, the z-score in assay [2] is 1.61 (inactive).
Consider `O=C1c2cccc3c2C(CCC3)CN1C1CN2CCC1CC2` (stereo not given), for which the fold change is 1.56 (inactive) in assay [1] (setting [3]) and 0.609 in assay [1] (setting [4]). Moreover, the cell count in assay [1] (setting [5]) was 5340; in assay [1] (setting [6]), 3420. Besides, in assay [2], the z-score is -0.005 (inactive).
The matching figures for `CCC1OC(=O)C(C)C(=O)C(C)C(OC2OC(C)CC(N(C)C)C2O)[C@](C)(OC)CC(C)C(=O)C(C)C2N(CCCCn3cnc(-c4cccnc4)c3)C(=O)O[C@]12C` (stereo not given in full): 0.904 (inactive), 0.557, 7630, 8440 and 0 (inactive).
With `CC1CNc2c(cccc2S(=O)(=O)NC(CCCN=C(N)N)C(=O)N2CCC(C)CC2C(=O)O)C1` (stereo not given), the fold change in assay [1] (setting [3]) is 0.968 (inactive); in assay [1] (setting [4]), 1.83. Besides, the cell count in assay [1] (setting [5]) came to 10100; in assay [1] (setting [6]), 10500. The z-score in assay [2] was 0.935 (inactive).
In the case of `C#C[C@]1(O)CCC2C3CCC4=CC(=O)CCC4C3CC[C@@]21CC` (stereo not given in full), the fold change in assay [1] (setting [3]) is 0.905 (inactive); in assay [1] (setting [4]), 1.25. Besides, the cell count is 8490 in assay [1] (setting [5]) and 9390 in assay [1] (setting [6]). Besides, the z-score in assay [2] was 0.65 (inactive).
Regarding `COC1C(OC(C)=O)CC(=O)OC(C)CC=CC=CC(O)C(C)CC(CC=O)C1OC1OC(C)C(OC2C[C@@](C)(OC(=O)CC(C)C)C(O)C(C)O2)C(N(C)C)C1O` (stereo not given in full), the values for the fold change in assay [1] (setting [3]) and in assay [1] (setting [4]) were 1.04 (inactive) and 1.51, respectively. For the same compound, the figures for the cell count in assay [1] (setting [5]) and in assay [1] (setting [6]) were 9630 and 9280, respectively. Further, the z-score in assay [2] is -1.59 (inactive).
Regarding `OCC1OC(n2cnc3c(NC4CCCC4O)ncnc32)C(O)C1O` (stereo not given), the fold change in assay [1] (setting [3]) was 0.907 (inactive); in assay [1] (setting [4]), 0.906. In addition, the cell count in assay [1] (setting [5]) amounted to 9400; in assay [1] (setting [6]), 10400. Besides, in assay [2], the z-score was 0.73 (inactive).
The like results for `CN1C(=O)CCC1c1cccnc1` (stereo not given) were, in that order, 0.988 (inactive), 2.52, 9830, 9950 and 0.965 (inactive).
The like results for `CC(=O)OC1CC2CCC3C(CCC4(C)C3CC([N+]3(C)CCCCC3)C4OC(C)=O)C2(C)CC1[N+]1(C)CCCCC1` (stereo not given) were, in that order, 0.885 (inactive), 2.7, 8890, 10000 and 0.825 (inactive).
As to `CC(=O)O[C@]1(C(C)=O)CCC2C3C=C(C)C4=CC(=O)CC[C@]4(C)C3CC[C@@]21C` (stereo not given in full), the fold change is 0.943 (inactive) in assay [1] (setting [3]) and 1.2 in assay [1] (setting [4]). For the same compound, the cell count in assay [1] (setting [5]) is 6760; in assay [1] (setting [6]), 7170. For the same compound, in assay [2], the z-score is -0.29 (inactive).
The matching figures for `CC(C)CC(NC(=O)C(COC(C)(C)C)NC(=O)C(Cc1ccc(O)cc1)NC(=O)C(CO)NC(=O)C(Cc1c[nH]c2ccccc12)NC(=O)C(Cc1cnc[nH]1)NC(=O)C1CCC(=O)N1)C(=O)NC(CCCN=C(N)N)C(=O)N1CCCC1C(=O)NNC(N)=O` (stereo not given): 1.04 (inactive), 1.1, 7490, 7190 and 0.385 (inactive).
On to `CC1CN(CCCn2c3ccccc3c3ccccc32)CC(C)N1` (stereo not given), for which the fold change in assay [1] (setting [3]) is 0.806 (inactive); in assay [1] (setting [4]) it was 1.22. Further, the figures for the cell count in assay [1] (setting [5]) and in assay [1] (setting [6]) were 6730 and 8340, respectively. Besides, in assay [2], the z-score was -1.61 (inactive).
For `CCOC(=O)O[C@]1(C(=O)OCCl)CCC2C3CCC4=CC(=O)C=C[C@]4(C)C3C(O)C[C@@]21C` (stereo not given in full), the fold change in assay [1] (setting [3]) is 0.961 (inactive); in assay [1] (setting [4]), 1.35. Besides, the cell count turned out to be 6110 in assay [1] (setting [5]) and 6360 in assay [1] (setting [6]). Besides, in assay [2], the z-score was 0.71 (inactive).
The like results for `COc1ccc2c3c1OC1CC(O)C=C[C@@]31CCN(C)C2` (stereo not given in full) were, in that order, 0.977 (inactive), 1.4, 9660, 9890 and 0.92 (inactive).
The matching figures for `O=c1cnn(C2OC(CO)C(O)C2O)c(=O)[nH]1` (stereo not given): 1.77 (inactive), 0.641, 1880, 1060 and -0.74 (inactive).
Take `CC1=C(C(=O)O)N2C(=O)C(NC(=O)C(N)c3ccccc3)C2SC1` (stereo not given): the results for the fold change in assay [1] (setting [3]) and in assay [1] (setting [4]) were 0.933 (inactive) and 1.4, respectively. Moreover, the figures for the cell count in assay [1] (setting [5]) and in assay [1] (setting [6]) were 8950 and 9590, respectively. In assay [2], the z-score is 0.52 (inactive).
Consider `CC(=O)O[C@@]12COC1CC(O)[C@@]1(C)C(=O)C(O)C3=C(C)C(OC(=O)C(O)C(NC(=O)OC(C)(C)C)c4ccccc4)C[C@](O)(C(OC(=O)c4ccccc4)C21)C3(C)C` (stereo not given in full), for which the fold change was 1.14 (inactive) in assay [1] (setting [3]) and 1.25 in assay [1] (setting [4]). Besides, the cell count in assay [1] (setting [5]) was found to be 3410; in assay [1] (setting [6]), 2990. Besides, in assay [2], the z-score was -1.09 (inactive).
The like results for `C=CC1=C(C(=O)O)N2C(=O)C(NC(=O)C(=NO)c3csc(N)n3)C2SC1` (stereo not given) were, in that order, 0.914 (inactive), 1.91, 9440, 10300 and 0.13 (inactive).
For the compound `CC(C)(C)C(O)C=Cc1ccc2c(c1)OCO2` (stereo not given), the fold change in assay [1] (setting [3]) is 1.46 (inactive); in assay [1] (setting [4]), 0.768. Moreover, the cell count in assay [1] (setting [5]) is 8470; in assay [1] (setting [6]) it was 5780. In addition, the z-score in assay [2] was -0.12 (inactive).
The like results for `[Cl-].[Cl][Pt].[NH2-].[NH2-].c1ccncc1` were, in that order, 0.987 (inactive), 0.925, 9550, 9680 and -1 (inactive).
